Calls of active or inactive are those of the source.

Among the data in PubChem BioAssay are composite z-score and z-score values, retold here.

The test system of assay [1] is PRMT1 (protein arginine N-methyltransferase 1). The experiment in a line: PRMT1 binders on small-molecule microarrays, primary screen, biochemical, small-molecule microarray, 635 nm fluorescence (AID 1088).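 Note: binding of Prmt1 protein to compounds spotted on small-molecule microarray slides.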 The note with it: small-molecule microarray binding, higher = more signal.
The nature of assay [2]: yeast growth modulation, basal conditions, primary screen, YJM789 clinical isolate, OD600, 24 h (AID 1089).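 Note: growth of clinical yeast isolate S. cerevisiae YJM 789 seeded 1000 cells per well; test concentration not given here.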 The note with it: S. cerevisiae YJM789 growth, higher = more signal, called active from +8 up or from −8 down.
Assay [3] in a line: fission yeast growth modulation, primary screen, strain 972, OD600, 24 h, no modulator (AID 1090).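 Note: basal condition with compound alone and no growth modifier present; test concentration not given here.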 Particulars: S. pombe 972 growth, higher = more signal, called active from +8 up or from −8 down.
Assay [4] in a line: S. cerevisiae growth modulation with rapamycin, primary screen, strain BY4716, OD600, 96 h (AID 1091). Note: test concentration not given here. Particulars: higher = more signal, called active from +8 up or from −8 down.
Assay [5] deals with Torsin-1A-interacting protein 2 (Homo sapiens) (UniProt Q8NFQ8). Kind of assay: LULL1 binders on small-molecule microarray, primary screen, cell lysate, human LULL1 lysate, 635/667 nm fluorescence (AID 1092).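 Note: probe is lysate of COS7 cells overexpressing human LULL1; score merges per-feature 667 nm fluorescence with signal-to-noise.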 The note with it: hLULL1 lysate binding, 635 nm fluorescence, higher = more signal.
Chain of Torsin-1A-interacting protein 2 (Homo sapiens) (Q8NFQ8 whole entry, looked up): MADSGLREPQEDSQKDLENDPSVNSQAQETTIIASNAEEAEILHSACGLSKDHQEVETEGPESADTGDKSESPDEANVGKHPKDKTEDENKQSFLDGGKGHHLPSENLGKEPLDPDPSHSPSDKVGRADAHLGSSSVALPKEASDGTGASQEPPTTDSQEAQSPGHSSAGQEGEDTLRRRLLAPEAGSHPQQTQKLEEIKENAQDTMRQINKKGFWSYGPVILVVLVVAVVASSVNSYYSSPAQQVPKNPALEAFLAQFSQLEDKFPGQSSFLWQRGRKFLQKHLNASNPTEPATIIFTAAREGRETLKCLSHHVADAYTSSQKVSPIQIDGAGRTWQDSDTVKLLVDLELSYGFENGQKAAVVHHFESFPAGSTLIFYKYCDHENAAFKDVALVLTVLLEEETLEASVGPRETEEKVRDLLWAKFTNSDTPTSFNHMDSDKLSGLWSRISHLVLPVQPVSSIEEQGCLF
The nature of assay [6]: E. coli growth modulation, two-sided OD650, primary screen, E. coli filamentation project, strain DRC41, 24 h (AID 1093).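 Note: MC1000 strain lacking acrAB efflux and sulA so SOS filamentation is blocked; test concentration not given here.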 Particulars: OD650, 24 h, higher = more signal, called active from +8 up or from −8 down.
Assay [7] can be described thus: small-molecule microarray binders of probe aLefty2, primary screen, biochemical, biotinylated probe, 635/667 nm fluorescence (AID 1094).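 Note: score merges spot fluorescence near 667 nm with spot signal-to-noise ratio.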 The note with it: higher = more signal.
Assay [8] has as its system Noggin (protein binding on small-molecule microarray). Kind of assay: Noggin binders on small-molecule microarray, primary screen, biochemical, 635/667 nm fluorescence (AID 1095).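 Note: score merges 667 nm feature fluorescence with signal to noise over triplicate slides.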 The note with it: 635 nm fluorescence, higher = more signal.
Assay [9] has as its target Neurogenic locus notch homolog protein 3 (Homo sapiens) (UniProt Q9UM47). The experiment in a line: NOTCH3 binders on small-molecule microarray, primary screen, biochemical, 635/667 nm fluorescence (AID 1096). Particulars: NOTCH3 binding, 635 nm fluorescence, higher = more signal.
Assay [10] can be described thus: small-molecule microarray binders of probe aEGFR, primary screen, biochemical, biotinylated probe, 635/667 nm fluorescence (AID 1097).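 Note: probe is a biotinylated anti-EGFR antibody binding compounds printed on slides; score combines fluorescence near 667 nm and signal to noise of each spot.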 Particulars: higher = more signal.

Chain of Neurogenic locus notch homolog protein 3 (Homo sapiens) (Q9UM47 whole entry, looked up): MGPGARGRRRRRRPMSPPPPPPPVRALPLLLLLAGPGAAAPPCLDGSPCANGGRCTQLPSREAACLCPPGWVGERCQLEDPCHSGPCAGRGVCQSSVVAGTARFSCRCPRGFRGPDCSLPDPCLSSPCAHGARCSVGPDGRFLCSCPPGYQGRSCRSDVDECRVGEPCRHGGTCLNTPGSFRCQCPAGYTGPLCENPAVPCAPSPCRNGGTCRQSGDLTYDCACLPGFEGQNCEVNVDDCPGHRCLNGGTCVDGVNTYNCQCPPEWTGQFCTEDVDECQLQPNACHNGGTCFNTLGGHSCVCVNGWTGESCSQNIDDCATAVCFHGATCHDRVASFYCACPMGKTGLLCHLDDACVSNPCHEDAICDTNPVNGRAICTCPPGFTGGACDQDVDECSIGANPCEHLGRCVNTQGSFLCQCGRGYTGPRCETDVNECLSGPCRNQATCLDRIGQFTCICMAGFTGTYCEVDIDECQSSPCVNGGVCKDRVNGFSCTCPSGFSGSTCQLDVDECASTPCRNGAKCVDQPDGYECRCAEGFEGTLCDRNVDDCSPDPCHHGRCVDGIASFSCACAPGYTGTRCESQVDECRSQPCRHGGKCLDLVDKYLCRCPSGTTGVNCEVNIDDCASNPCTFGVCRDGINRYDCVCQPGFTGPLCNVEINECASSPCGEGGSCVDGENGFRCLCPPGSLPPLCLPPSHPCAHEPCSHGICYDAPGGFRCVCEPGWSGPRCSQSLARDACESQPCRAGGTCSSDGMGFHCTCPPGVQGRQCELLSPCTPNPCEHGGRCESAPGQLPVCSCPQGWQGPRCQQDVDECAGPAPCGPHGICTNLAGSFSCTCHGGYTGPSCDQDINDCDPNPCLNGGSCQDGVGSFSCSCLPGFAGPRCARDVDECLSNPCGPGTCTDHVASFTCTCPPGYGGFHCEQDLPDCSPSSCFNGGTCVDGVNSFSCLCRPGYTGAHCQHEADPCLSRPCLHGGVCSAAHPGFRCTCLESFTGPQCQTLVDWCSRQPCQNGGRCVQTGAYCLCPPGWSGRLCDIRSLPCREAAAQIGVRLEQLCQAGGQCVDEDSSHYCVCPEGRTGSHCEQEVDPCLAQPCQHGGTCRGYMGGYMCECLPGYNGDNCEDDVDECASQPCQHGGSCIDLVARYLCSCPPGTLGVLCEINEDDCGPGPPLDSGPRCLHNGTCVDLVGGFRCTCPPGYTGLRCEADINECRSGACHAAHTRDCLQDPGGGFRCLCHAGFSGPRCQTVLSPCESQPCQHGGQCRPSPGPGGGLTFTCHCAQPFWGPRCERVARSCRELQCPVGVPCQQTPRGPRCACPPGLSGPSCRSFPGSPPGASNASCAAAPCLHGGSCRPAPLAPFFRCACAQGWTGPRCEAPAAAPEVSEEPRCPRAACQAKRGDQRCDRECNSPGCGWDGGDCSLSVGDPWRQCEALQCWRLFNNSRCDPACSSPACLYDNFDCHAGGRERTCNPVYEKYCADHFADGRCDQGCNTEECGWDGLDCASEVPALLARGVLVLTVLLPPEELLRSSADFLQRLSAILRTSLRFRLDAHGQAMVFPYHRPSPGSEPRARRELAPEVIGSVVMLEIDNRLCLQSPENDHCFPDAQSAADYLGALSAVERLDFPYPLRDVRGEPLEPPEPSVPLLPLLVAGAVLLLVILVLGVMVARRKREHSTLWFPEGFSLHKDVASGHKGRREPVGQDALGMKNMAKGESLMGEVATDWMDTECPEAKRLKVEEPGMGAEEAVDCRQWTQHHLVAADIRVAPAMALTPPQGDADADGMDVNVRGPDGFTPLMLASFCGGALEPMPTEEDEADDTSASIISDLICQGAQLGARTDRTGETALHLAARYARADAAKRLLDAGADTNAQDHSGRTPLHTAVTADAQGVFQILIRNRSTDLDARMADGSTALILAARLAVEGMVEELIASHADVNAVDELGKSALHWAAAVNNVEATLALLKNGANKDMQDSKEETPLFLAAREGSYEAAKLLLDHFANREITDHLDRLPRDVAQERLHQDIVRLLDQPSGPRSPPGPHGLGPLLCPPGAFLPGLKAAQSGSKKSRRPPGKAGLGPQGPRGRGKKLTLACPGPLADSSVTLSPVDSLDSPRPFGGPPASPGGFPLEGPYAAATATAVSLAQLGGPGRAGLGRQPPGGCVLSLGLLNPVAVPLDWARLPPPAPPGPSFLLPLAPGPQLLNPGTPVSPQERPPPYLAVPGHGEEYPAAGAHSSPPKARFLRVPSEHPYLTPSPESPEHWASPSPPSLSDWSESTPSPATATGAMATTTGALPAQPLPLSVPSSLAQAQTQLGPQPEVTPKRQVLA

Take `CN1C2C=C(CCCO)C(C3C(=O)N(C(N)=O)C(=O)C32)C1C1CC1` (stereo not given): the composite z-score in [1] was -0.0255; in [5], 0.0963; in assay [7] it was -0.0812; in assay [8] it was -0.22; in assay [9], -0.523; in assay [10], -0.163. In addition, the z-score is -0.163 (inactive) in assay [2], -0.0516 (inactive) in assay [3], -0.32 (inactive) in [4] and -0.583 (inactive) in assay [6].

Regarding `COc1cc2c(cc1O)C(c1ccc(CN3CCCC3)cc1)N(Cc1cc3c(cc1Br)OCO3)CC2` (stereo not given), the composite z-score in [1] was -0.137; in assay [5], 0.502; in assay [7] it was -0.0576; in assay [8] it was -0.244; in [9], 0.313; in assay [10] it was -0.176. Moreover, the z-score in [2] is -0.312 (inactive); in assay [3], -6.22 (inactive); in [4] it was -1.83 (inactive); in [6], -3.03 (inactive).

As for `CC(C)[Si]1(C(C)C)OCc2cc(-c3ccc(-c4ccc(Cl)c(Cl)c4)o3)nc(-c3ccccc3)c21`, the composite z-score in assay [1] is -0.715; in assay [5], -1.75; in [7], -0.0803; in assay [8], -0.401; in assay [9] it was -0.444; in assay [10], -0.316. Further, the z-score in assay [2] was 0.0932 (inactive); in [3], -1.39 (inactive); in [4], 0.265 (inactive); in [6] it was -0.184 (inactive).

Regarding `C=CCNC(=O)[C@@H]1[C@H]2C(=O)O[C@H](c3ccccc3)[C@H](c3ccccc3)N2[C@H](c2ccccc2OCCO)[C@@]12C(=O)Nc1ccc(C#CCCO)cc12`, the composite z-score in assay [1] is 1.55; in assay [5], 2.3; in assay [7] it was -0.106; in assay [8], 1.23; in [9], 0.686; in assay [10] it was -0.165. Further, the z-score is 1.31 (inactive) in assay [2], -1.46 (inactive) in [3], 3.43 (inactive) in assay [4] and -0.372 (inactive) in [6].

For `CCCCC(CC)C(O)C1C=CC2C(=O)N(c3ccccc3)C(=O)C2N1Nc1ccc(C#N)cc1` (stereo not given), the composite z-score in assay [1] was 1.54; in assay [5] it was 3.14; in assay [7], 0.555; in assay [8] it was 0.208; in assay [9], 1.04; in assay [10] it was 0.338. For the same molecule, the z-score in assay [2] was 0.491 (inactive); in assay [3], 0.221 (inactive); in assay [4] it was 1.85 (inactive); in assay [6], 0.0307 (inactive).

Consider `CCOC(=O)C[C@H]1[C@H](OC(=O)c2ccc(C(=O)c3ccccc3)cc2)[C@@H](NC(=O)CC(C)C)c2cc(OCCCO)ccc2N1C(=O)c1ccccc1`, for which the composite z-score in assay [1] stood at 1.34; in [5], 2.03; in assay [7], 0.0769; in [8], 0.937; in assay [9], 0.961; in assay [10], 0.0807. Besides, the z-score is -0.327 (inactive) in assay [2], -0.333 (inactive) in assay [3], 0.276 (inactive) in assay [4] and -0.747 (inactive) in assay [6].

For `COC(=O)[C@@]1(Cc2ccc(OC)cc2)[C@H]2c3cc(C(=O)N4CCCC4)n(CCc4c[nH]c5ccc(OC)cc45)c3C[C@H]2CN1C(=O)c1ccccc1`, the composite z-score is 0.0079 in assay [1]; 3.03 in [5]; 0.722 in assay [7]; -0.0307 in [8]; 1.02 in assay [9]; 0.318 in assay [10]. The z-score in assay [2] is 0.425 (inactive); in assay [3], 1.84 (inactive); in [4], 4.15 (inactive); in assay [6], -0.669 (inactive).

For `COCC(=C=CC[C@H](O)c1ccc(CO)o1)CCO`, the composite z-score in [1] is 1.09; in assay [5] it was 0.751; in assay [7], -0.0501; in assay [8] it was 1.04; in [9], 1.12; in assay [10], -0.0976. The z-score in assay [2] was 0.6 (inactive); in [3], 0.0793 (inactive); in assay [4], 0.244 (inactive); in [6], -0.349 (inactive).

Turning to `C=CCC(OC(C)=O)[C@@H]1[C@@H](N(Cc2ccc(-c3cccc(C(F)(F)F)c3)o2)C(=O)c2ccc(-c3ccccc3)cc2)c2cc(OCCCO)ccc2N1C(=O)Cc1ccc2ccccc2c1` (stereo not given in full), the composite z-score in assay [1] is -0.457; in assay [5], 0.512; in [7] it was -0.0928; in assay [8], -0.214; in assay [9], -0.3; in [10], -0.235. The z-score in assay [2] is 0.955 (inactive); in [3], 0.863 (inactive); in [4], 1.09 (inactive); in assay [6] it was -0.898 (inactive).

On to `CC(C)C(CO)N1C(=O)[C@@H]2C3C(=O)OCCC/C=C\[C@H]3OC23C=CCN(c2ccc4ccccc4c2)C(=O)[C@@H]13` (stereo not given in full), for which the composite z-score was -0.403 in assay [1]; 1.34 in assay [5]; -0.0928 in [7]; -0.469 in assay [8]; 0.121 in assay [9]; -0.203 in [10]. The z-score in [2] was -0.25 (inactive); in assay [3] it was -1.45 (inactive); in assay [4] it was -0.0641 (inactive); in [6], -0.395 (inactive).

Take `NCCCCCNC(=O)[C@@H]1C[C@@H]2C(=O)N[C@@H](CCCCN)C(=O)N2[C@@H]1c1ccc(O)cc1`: the composite z-score in assay [1] stood at 1.53; in [5], 3.2; in assay [7] it was 0.303; in [8], 1.67; in [9] it was 0.881; in [10], 0.345. Further, the z-score in assay [2] is 1.83 (inactive); in [3], 1.91 (inactive); in assay [4], 3.76 (inactive); in assay [6] it was -0.0616 (inactive).

On to `CCC1=C2CN(Cc3ccccc3)[C@@H](C(=O)Cc3ccccc3)C2C=CCC1` (stereo not given in full), for which the composite z-score in assay [1] is -0.279; in assay [5], 2.47; in assay [7], -0.164; in [8] it was 0.751; in assay [9] it was 0.841; in assay [10] it was -0.177. Further, the z-score is -0.273 (inactive) in assay [2], -2.18 (inactive) in assay [3], -0.728 (inactive) in assay [4] and 0.673 (inactive) in assay [6].

On to `OCCCC1=CC(c2ccc(CN3CCCC3)cc2)N(Cc2cc3c(cc2Br)OCO3)CC1` (stereo not given), for which the composite z-score in [1] was 0.233; in assay [5] it was -0.692; in assay [7] it was 0.112; in [8], 0.386; in assay [9] it was -0.102; in assay [10], 0.0617. Besides, the z-score in [2] is -2.55 (inactive); in assay [3], -1.35 (inactive); in [4] it was -0.705 (inactive); in assay [6] it was 0.497 (inactive).

With `CCOC(=O)[C@@H]1CCCCN1C(=O)C(=O)OC`, the composite z-score in assay [1] was 0.828; in assay [5], 0.377; in assay [7], -0.0728; in [8], 0.415; in assay [9], 0.717; in assay [10], -0.133. The z-score was 0.0293 (inactive) in assay [2], 0.656 (inactive) in assay [3], -0.131 (inactive) in [4] and 0.66 (inactive) in assay [6].
